Among the test systems are NCI-H23 lung; NCI-H226 lung; NCI-H322M lung; HOP-62 NSCLC; NCI-H460 lung; HOP-92 NSCLC; NCI-H522 lung; A549/ATCC NSCLC; 786-0 renal; COLO 205 colon; DU-145 prostate; K-562 leukemia; MALME-3M melanoma; MDA-MB-231 breast; RXF 393 renal; SF-268 CNS; SF-295 CNS; SF-539 CNS; UACC-257 melanoma; M14 melanoma.
Experiment in all cases: NCI-60 one-dose screen, 48 h (100 = growth as untreated, 0 = no growth, -100 = all killed)
Common to all, as to conditions: 10 µM unless noted

The panel holds about 83,000 compounds, 20% with a hit somewhere; the sample as a whole holds those more often.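 Single-dose data. Exposure time 48 hours. Values below 10 considered active.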 Values without a mark were called inactive. Activity calls are given as the source filed them.

Take `FC(F)(F)c1cccc(-c2nnn(Cc3cc(-c4cccc(Cl)c4)no3)n2)c1`: the growth in the experiment with NCI-H23 lung was 102%; in the experiment with NCI-H226 lung it was 101%; with NCI-H322M lung, 111%; with HOP-62 NSCLC, 108%; with NCI-H460 lung, 103%; with HOP-92 NSCLC, 100%. For the same molecule, the growth is 99.6% in the experiment with NCI-H522 lung; 100% in the experiment with A549/ATCC NSCLC; 105% in the experiment on 786-0 renal; 112% in the experiment with COLO 205 colon; 113% in the experiment on DU-145 prostate; 113% with K-562 leukemia. The growth is 97.5% with MALME-3M melanoma; 117% in the experiment with MDA-MB-231 breast; 109% in the experiment on RXF 393 renal; 99.1% in the experiment with SF-268 CNS; 111% in the experiment on SF-295 CNS; 102% with SF-539 CNS. The growth is 96.3% with UACC-257 melanoma and 101% in the experiment on M14 melanoma.

On to `COc1cccc2cc(N(C)c3nc(C)nc4c3CCC4)ccc12`, for which the growth is 22.4% with NCI-H23 lung; 25.8% in the experiment with NCI-H226 lung; 59.1% in the experiment with NCI-H322M lung; 14.7% in the experiment on HOP-62 NSCLC; 6.85% (active) in the experiment on NCI-H460 lung; 0.483% (active) with HOP-92 NSCLC. The growth with NCI-H522 lung was -16.9% (active); with A549/ATCC NSCLC, 14.8%; in the experiment on 786-0 renal it was 3.77% (active); in the experiment on COLO 205 colon, -66.4% (active); in the experiment on DU-145 prostate, 5.3% (active); in the experiment with K-562 leukemia it was 10.4%. For the same molecule, the growth is 57.4% in the experiment with MALME-3M melanoma; 24.8% with MDA-MB-231 breast; 44% in the experiment on RXF 393 renal; 25.9% in the experiment on SF-268 CNS; 15.3% in the experiment with SF-295 CNS; -0.597% (active) with SF-539 CNS. In addition, the growth is 59.1% with UACC-257 melanoma and 6.91% (active) in the experiment on M14 melanoma.

Turning to `COC1=C(OC)C(=O)C(CCCCCCCCCCO)=C(C)C1=O`, the growth in the experiment with NCI-H23 lung was 35.2%; with NCI-H226 lung, 96.6%; with NCI-H322M lung it was 112%; with HOP-62 NSCLC it was 86.4%; in the experiment with NCI-H460 lung it was 98.8%; in the experiment on HOP-92 NSCLC, 76.6%. The growth in the experiment on NCI-H522 lung was 63.7%; in the experiment with A549/ATCC NSCLC, 96%; in the experiment with 786-0 renal, 83.3%; with COLO 205 colon, 102%; with DU-145 prostate it was 72%; with K-562 leukemia it was 45.7%. The growth was 87% in the experiment with MALME-3M melanoma; 42% with MDA-MB-231 breast; 64% in the experiment with RXF 393 renal; 64.2% in the experiment on SF-268 CNS; 77.8% in the experiment on SF-295 CNS; 74% in the experiment with SF-539 CNS. Besides, the growth in the experiment with UACC-257 melanoma is 46%; in the experiment on M14 melanoma, 92.7%.

For the molecule `Nc1ccc(N)c2c1C(=O)c1cccc([N+](=O)[O-])c1C2=O`, the growth in the experiment on NCI-H23 lung was -29.1% (active); in the experiment on NCI-H226 lung it was 16.6%; with NCI-H322M lung, 2.12% (active); in the experiment with HOP-62 NSCLC, 9.73% (active); in the experiment on NCI-H460 lung, -3.34% (active); in the experiment with HOP-92 NSCLC, 63.3%. The growth in the experiment with NCI-H522 lung is 25.6%; in the experiment with A549/ATCC NSCLC it was 20.8%; in the experiment with 786-0 renal it was 17.4%; in the experiment with COLO 205 colon, 66.3%; in the experiment on DU-145 prostate it was -15.9% (active); in the experiment with K-562 leukemia, 40.4%. In addition, the growth was 54.3% in the experiment with MALME-3M melanoma; 67.9% in the experiment with MDA-MB-231 breast; 45.7% in the experiment with RXF 393 renal; 57.3% in the experiment with SF-268 CNS; 21.3% in the experiment with SF-295 CNS; 23.6% with SF-539 CNS. Also, the results for the growth in the experiment on UACC-257 melanoma and with M14 melanoma were 52.3% and 30.8%, respectively.

On to `COc1ccc(C(=O)/C=C/c2ccc(C)cc2)cc1S(N)(=O)=O`, for which the growth in the experiment with NCI-H23 lung was 77.4%; in the experiment with NCI-H226 lung, 83%; in the experiment with NCI-H322M lung, 36.1%; in the experiment on HOP-62 NSCLC, 78.1%; in the experiment on NCI-H460 lung, 53.5%; in the experiment on HOP-92 NSCLC, 41.2%. The growth was 43.1% in the experiment on NCI-H522 lung; 43.6% with A549/ATCC NSCLC; 40.8% in the experiment with 786-0 renal; 95.8% with COLO 205 colon; 47.3% in the experiment on DU-145 prostate; 3.04% (active) with K-562 leukemia. Further, the growth is 96.9% in the experiment on MALME-3M melanoma; 58.9% in the experiment on MDA-MB-231 breast; 74.4% with RXF 393 renal; 72.4% in the experiment with SF-268 CNS; 91.3% in the experiment with SF-295 CNS; 25% with SF-539 CNS. The growth in the experiment with UACC-257 melanoma was 83.2%; with M14 melanoma, 71.1%.

On to `O=C(Nc1ncc(Cc2ccc(Cl)cc2)s1)c1ccc2c(c1)OCCO2`, for which the growth in the experiment on NCI-H23 lung is 37%; with NCI-H226 lung it was 23.5%; with NCI-H322M lung, 46.8%; in the experiment with HOP-62 NSCLC it was 26.8%; in the experiment with NCI-H460 lung it was 8% (active); in the experiment on HOP-92 NSCLC, 60.6%. In addition, the growth was 2.46% (active) with NCI-H522 lung; 18% in the experiment with A549/ATCC NSCLC; 38.7% in the experiment on 786-0 renal; -13.7% (active) in the experiment with COLO 205 colon; 16.6% with DU-145 prostate; 8.41% (active) with K-562 leukemia. Besides, the growth in the experiment with MALME-3M melanoma was 57.8%; in the experiment on MDA-MB-231 breast, 10.9%; in the experiment with RXF 393 renal it was 3.74% (active); in the experiment on SF-268 CNS it was 42.9%; with SF-295 CNS, 11.7%; in the experiment on SF-539 CNS, -4.99% (active). Besides, the growth in the experiment with UACC-257 melanoma is 44.1%; in the experiment with M14 melanoma, 17.3%.

On to `O=C(OCc1ccc2c(Br)cc(Br)c(O)c2n1)N1CCN(C(=O)c2cc3ccccc3[nH]2)CC1`, for which the growth with NCI-H23 lung was 39.4%; with NCI-H226 lung, 39.5%; in the experiment on NCI-H322M lung, 44.9%; in the experiment on HOP-62 NSCLC, 23.3%; in the experiment on NCI-H460 lung, 12%; with HOP-92 NSCLC it was 25.7%. Further, the growth in the experiment with NCI-H522 lung was 37.5%; with A549/ATCC NSCLC, 12.7%; in the experiment with 786-0 renal it was 49.3%; with COLO 205 colon, 50.6%; in the experiment on DU-145 prostate, 48.9%; in the experiment on K-562 leukemia it was 21.7%. The growth in the experiment on MALME-3M melanoma is 51.5%; in the experiment on MDA-MB-231 breast, 46.3%; in the experiment on RXF 393 renal, 41%; with SF-268 CNS, 31.6%; in the experiment with SF-295 CNS it was 21.3%; in the experiment on SF-539 CNS, 47.9%. Further, the growth with UACC-257 melanoma was 31.5%; in the experiment with M14 melanoma it was 30%.

The values are drawn from PubChem BioAssay (NCI).
